# Assay results published in ChEMBL document CHEMBL4513216, “Probing the Open Global Health Chemical Diversity Library for Multistage-Active Starting Points for Next-Generation Antimalarials” (ACS Infect Dis, 2020).
# Among all 69,000 compounds or so, about 8,600 (12%) showed an effect of 50% or more. The list comes from a sample in which strong results are over-represented; it also holds similar structures and randomly drawn compounds.
# Test system: Plasmodium berghei
# Test: Screen against P. berghei liver stage (PbLuc), transformed with Luciferase, at 10uM
# Format: functional, HepG2
# Conditions: tested at 10 uM
row,Compound,INHIBITION
1,CC(=O)N1CCOC(c2c(C(=O)NC(C)(C)C)sc3ccccc23)C1 (centres undefined),-84.7%
2,Cc1ccc(C(=O)NCC(c2cnn(C)c2)N(C)C)c(O)c1 (centres undefined),1.19%
3,CCOc1ccccc1OC1CCN(C(=O)c2cnsn2)CC1,21.5%
4,Cc1nc(CN(C)c2cc(N3CCCC3CO)ncn2)cs1 (centres undefined),22.1%
5,COc1ccc(OC2CCN(Cc3ccn(C)c(=O)c3)CC2)cc1,45.7%
6,Cc1ccc(CN2Cc3nnn(C)c3C(COCC3CC3)C2)o1 (centres undefined),-14.7%
7,CCC1(C)Cc2ccccc2-c2nc(NCCO)nc(O)c21 (centres undefined),20.9%
8,CC(C)n1ccnc1CN1CCCN(C(=O)c2cscn2)CC1,54.9%
9,O=C(c1cc(C2CCCCC2)no1)N1C[C@H]2CC(O)C[C@H]2C1 (some centres undefined),-15.1%
10,C[C@@H]1CN(Cc2ccccn2)C[C@]12CCN(Cc1cccnc1)C2=O,-38.1%
11,CCCc1nnc(N2CCC(N3CCCC3)CC2)o1,79.8%
12,C1CC(c2noc(C3CC3)n2)CN(Cc2noc(C3CC3)n2)C1 (centres undefined),17.8%
13,CCc1nc(CN(C)C2CCN(Cc3ccc(Cl)s3)C2)no1 (centres undefined),36.4%
14,Cc1nc[nH]c1-c1nccn1CCN1CCOC1=O,55.5%
15,CC(NC(=O)NCCCc1n[nH]c(N)c1C#N)c1ccc(F)c(F)c1 (centres undefined),-23.8%
16,CSc1ccc(-c2nc(CN3CCC(C(N)=O)CC3)c(C)o2)cc1,-10.2375%
17,c1cnc(N2CCCC3(COCCN(CC4CC4)C3)C2)nc1 (centres undefined),-6.23%
18,NC(=O)C1Cn2ccnc2C2(CCN(C(=O)NC3CCCC3)CC2)O1 (centres undefined),0.453%
19,CC(C)Cc1cc(C(=O)N2CCC(C(=O)N3CCOCC3)CC2)on1,31.2%
20,Cc1nccn1[C@@H]1CC[C@@H](NC(=O)CCCn2cncn2)[C@H]1O,25.071%
21,CNS(=O)(=O)c1ccsc1C(=O)OC,37.6%
22,CCOC(=O)Cn1nnnc1-c1ccccc1,64%

row,Compound,INHIBITION
1,O=C(C1CCOC1)N1CCC2(CC1)CN(Cc1nccs1)CCO2 (centres undefined),15.9%
2,CC(C)c1noc(C(C)N2CCN(CCCN3CCCC3=O)CC2)n1 (centres undefined),-38.7%
3,COC1CCCN(Cc2cc(O)c3cc(C)cc(C)c3n2)C1 (centres undefined),61.2%
4,Cn1ccnc1C(=O)N[C@@H]1CN(Cc2ccc(F)cc2)[C@@H]2CCCO[C@@H]21,49.4%
5,CCCn1cc(NC(=O)Nc2ccc(F)c(C(=O)NC)c2)cn1,11.3%
6,Cn1cc(-c2ccc(C3CCCCN3Cc3cccnc3)cn2)cn1 (centres undefined),9.05%
7,CC(Cn1ccnc1)NC(=O)C1(c2ccccc2)CC1 (centres undefined),46.2%
8,O=C(O)c1cc2c(nc1N1CCOCC1)CCN(C1CCOC1)CC2 (centres undefined),-12.1%
9,C=C1C(C)(C)[C@@H]2CC[C@]1(C(=O)N1CCC(Cn3cc(CO)nn3)CC1)C2,45.6%
10,COc1ccccc1CN(CC1CCCO1)C(=O)c1scnc1C (centres undefined),-9.08%
11,COc1cccc(-n2nnc(C(=O)N3CCC(C(N)=O)CC3)c2C)c1,13.115%
12,CCOc1ccc(Cl)c(C(=O)NCCC(=O)Nc2ccncc2)n1,-0.44%
13,CC(C)(C)c1ccc(S(=O)(=O)CCNC(=O)c2cnccn2)cc1,26.8%
14,Cn1cc(CN2CCCCC2c2ccc(-c3cccc(F)c3)nc2)cn1 (centres undefined),62.9%
15,Cc1nn(C)c2nc(N(CCN(C)C)CC3CCCO3)sc12 (centres undefined),35.3%
16,O=C(N1CCCC1)N1CCn2c(Cn3cccn3)cnc2C1,38.1%
17,CCC[C@H]1CN(Cc2ccc(N(C)C)nc2)C[C@@H]1NC(=O)CO,42.1%
18,Cn1cc(CCNC(=O)NCc2ccc3c(c2)OCCO3)cn1,24.5%
19,CC(O)CNCc1ccccc1C(F)(F)F (centres undefined),37.7%
20,O=C(c1ccc(F)cc1)N1C[C@@H]2COC[C@]2(COc2cccnc2)C1,55.7%
21,Cc1cc(CN2CCC(CNC(=O)CN3CCCCCC3)C2)[nH]n1 (centres undefined),10.7%
22,Cn1cc(C[C@H]2[C@H](O)CCN2Cc2ccc3c(c2)OCO3)cn1,22.9%

row,Compound,INHIBITION
1,COc1ccc2c(c1)nc1n2[C@@H](CNCc2nccs2)COC1,8.52%
2,CCC(C)NC(=O)CCNC(=O)Nc1ccc(-n2cncn2)c(F)c1 (centres undefined),22.69%
3,Cc1nc(CN2CCC23CCN(C(=O)c2ccncc2)CC3)cs1,12.7%
4,Cc1nc(C(C)C)ncc1C(=O)N1CCc2c(nc(N(C)C)[nH]c2=O)C1,50.1%
5,O=C(c1cnccn1)N1C[C@@H]2CN(Cc3cccnc3)CCO[C@@H]2C1,22.5%
6,Cc1cnc(N)c(C(=O)C2CCN(C(=O)c3ccccc3F)CC2)c1,56.9%
7,CN1CCCCC1c1ncc2c(n1)CCN(CCCc1ccccc1)C2 (centres undefined),26.8%
8,Cc1cc(OCCC(=O)Nc2cccc(F)c2)nnc1C,-9.93%
9,CN(CCOc1cccc(CNC(=O)C2CC2)c1)C1CCOCC1,29.2%
10,O=C(Cn1cc(-c2ccccc2)ncc1=O)Nc1nccs1,-13.6%
11,CCS(=O)(=O)N1CCC2(CC1)CN(c1cccnc1)C(=O)CO2,45.7%
12,CN(C)Cc1cccc(-c2cccnc2C(=O)NCc2ccco2)c1,2.7%
13,Cc1cccc(C(=O)N2CCC3(CCN(c4cnn(C)c4)C3=O)C2)n1 (centres undefined),24.9%
14,CCN1C(=O)CCCC12CCCN(C(=O)c1occc1C)C2 (centres undefined),23.5%
15,CN(C)C(=O)COCC1CN(Cc2ccsc2)Cc2nccn2C1 (centres undefined),46.2%
16,CNC(=O)C1CN(C(=O)c2cccnc2)CCN(S(C)(=O)=O)C1 (centres undefined),9.25%
17,Cc1nn(C)c(C)c1CCC(=O)N(C)Cc1ccc2nsnc2c1,-18.3%
18,Cc1cc(C)n(C2CCN(c3ncnc4c3CCNCC4)C2)n1 (centres undefined),42.1%
19,CN(C)CC(=O)N1CCC2(CCc3cc(-c4cccnc4)ccc32)CC1,15.3%
20,Cc1noc(CN2CCCC(Cn3nc(C)nc3C)C2)n1 (centres undefined),27.8%
21,CSc1ccccc1NC(=O)C1CSc2ncc(C)c(=O)n2C1 (centres undefined),60%
22,Cc1csc(CNCc2c(C)nn(C)c2N2CCOCC2)n1,-19.7%

row,Compound,INHIBITION
1,CC(C)C1CN(C(=O)c2ccc(C(N)=O)cc2)CCS1 (centres undefined),0.139%
2,COC(=O)CC1CCCCN1CC(=O)NCCc1ccc(F)cc1 (centres undefined),38.5%
3,NCCC(=O)NCC1(O)CCCN(c2ccnc3cccnc23)C1 (centres undefined),29.4%
4,COCCN1CC2(CCCN(Cc3cc(=O)c(OC)co3)C2)CCC1=O (centres undefined),23.9%
5,Oc1cc(C2CCCCN2C2CCCC2)nc(-c2ccncc2)n1 (centres undefined),16.5%
6,Clc1ccccc1C1(c2ccnc(CC3CC3)n2)CCNCC1,43.5%
7,CC(CNC(=O)c1ccc(Cl)cc1F)N1CCCC1 (centres undefined),51.4%
8,O=C(Nc1cc(C(F)(F)F)c[nH]c1=O)C1CCCNC1 (centres undefined),42.6%
9,CCc1nc(C2CCCN2Cc2ccn(C)c(=O)c2)no1 (centres undefined),21.255%
10,CCN(CC(=O)NC(C)C)S(=O)(=O)N1CCCC(C)C1 (centres undefined),-13.4%
11,Cc1nn(C)c(C)c1CNC(=O)CCn1ncc2c(Cl)cccc21,49.9%
12,CCCc1cc(N2CCC(NC3CCC(O)CC3)CC2)nc(C)n1 (centres undefined),2.15%
13,CC(C)COC1CC2(CCN(Cc3nccn3C)CC2)C1,31.6%
14,COCCc1ncc(CN2C[C@@H](C(=O)O)[C@H](C(C)C)C2)cn1,50.2%
15,CCOC[C@]12COC[C@H]1CN(Cc1cccc(OC)c1)C2,56.7%
16,OC(c1ccccn1)C1CCN(Cc2cc3n(n2)CCNC3)CC1 (centres undefined),61.5%
17,Cc1nn(C)c(N(C)C)c1CNCc1cccc(CN(C)C)c1,-72.2%
18,CN(C)C(=O)N1C[C@H]2CC[C@@H](C1)N(Cc1ccc3nsnc3c1)C2,21.8%
19,Cc1ccc(N2CCCC3(COCCN(c4nccs4)C3)C2)nn1 (centres undefined),-8.19%
20,COc1ccc(-c2nnc(C(C)N3CCOCC3)o2)cc1 (centres undefined),37.5%
21,FC(F)(F)c1nc(NC2CCc3ncnn3C2)c2ccccc2n1 (centres undefined),2.25%
22,COC(=O)[C@@H]1CCCN1C(=O)c1cn(C/C=C/c2ccccc2)nn1,52.6%

row,Compound,INHIBITION
1,CCOC(=O)c1cnn(C2CCN(C(=O)CC3C=CCC3)CC2)c1N (centres undefined),29.8%
2,CN1CCCc2cc(CNC(=O)c3ccncc3)ccc21,63.9%
3,Cn1cc(CN2CC[C@H]3O[C@@H](C(=O)NC4CC4)CC[C@H]32)cn1,62.4%
4,Cc1cc(CSCc2csc(CS(C)(=O)=O)n2)no1,19.4%
5,c1ccc(CNc2cc(C3CCCNC3)ccn2)nc1 (centres undefined),7.775%
6,CCc1nnc(C(C)N(C)Cc2c(C)nn(-c3ccccc3)c2C)o1 (centres undefined),-77.1%
7,Cc1ccc(CN2CCC(O)(Cn3nc(-c4cccs4)oc3=O)CC2)o1,14.6%
8,COc1cccc(CN2CC3(CCNCC3)CCC2=O)c1OC,24.2%
9,O=C(c1n[nH]cc1Cl)N1CCOC(Cc2cccc(C(F)(F)F)c2)C1 (centres undefined),75.9%
10,C[C@H](N)C(=O)N1CCC(c2[nH]ncc2-c2ccccc2)CC1,-15.65%
11,Cc1nccn1-c1cc(CNC(=O)CCS(=O)(=O)C2CCCC2)ccn1,5.9%
12,O=C(NCCCNc1ccc(C(F)(F)F)cn1)c1ccc2c(c1)OCO2,60.5%
13,O=C(C1CC=CC1)N1C[C@H]2CN(Cc3ccncc3)C(=O)[C@H]2C1,56.6%
14,CC(=O)N1CCc2ccccc2C1CC(=O)NCc1nnc(C)o1 (centres undefined),61.2%
15,CSc1ccc(CN(C)C(=O)c2cc3c([nH]c2=O)CCCC3=O)cc1,7.99%
16,CCc1ccc(CN2CCNC(C(=O)N3CCN(C)CC3)C2)nc1 (centres undefined),-14.1%
17,Cn1nc(C(=O)N2CCOCC2)cc1C(=O)Nc1c(Cl)cccc1Cl,51.6%
18,CSCCCN1C[C@H](NC(=O)c2ccc(C#N)nc2)[C@@H](C2CC2)C1,27.4%
19,O=c1[nH]c2cn(-c3ccc(F)cc3)c(=O)n2n1Cc1cccc(Cl)c1,9.48%
20,Cc1ccc(OCCN(C)Cc2cscn2)cc1,-23.8%
21,CCCn1nccc1NC(=O)CN1CCCC1Cn1cc(C)cn1 (centres undefined),42.3%
